Screening results as filed in PubChem BioAssay.
In the library only some 9.3% were active in any assay of this set; here they are far more common.
NPC1 promoter act: activates the NPC1 promoter. Huh7 NPC1 promoter luciferase reporter, 24 h. Potency, µM (series often up to 9.22 µM), actives largely listed as activators. 2.4% of 320,000 active. AID 485313; also: nearly all actives have a fitted effect of over 60% in size
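Luminescence read-out of NPC1 promoter-driven luciferase in stably transfected Huh7 cells; compounds delivered in DMSO and left 24 h at 37C, 5% CO2, qHTS titration format.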
ELG1 DNA repair: inhibitors of ELG1-dependent DNA repair in HEK293T cells; Potency, µM (top dose mostly 46.1 µM), most hits filed as inhibitors; HEK293T ELG1-luciferase reporter, luminescence, 16 h; DNA damage induced by 5-fluorouridine; 2.3% of 330,000 active; AID 504467; also: nearly all actives have a fitted effect of over 55% in size
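Cells (2,000 per well) received 5-fluorouridine plus test compound or DMSO and were incubated 16 hr at 37 °C, 5% CO2. Luciferase activity was read by luminescence 30 min after ONE-Glo addition; signal suppression marked inhibition of damage-induced ELG1 function.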
SMN2 splice up: SMN2 splice variant enhancement. HEK293 SMN2-luciferase splicing reporter, luminescence, 30-36 h. Potency, µM (top dose mostly 46.1 µM), actives largely listed as activators. 2.8% of 210,000 active; also: nearly all actives have a fitted effect of over 55% in size
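HEK293 cells carry an SMN2 minigene-luciferase reporter in which exon 7 inclusion puts luciferase in frame. Cells were seeded at 2000 cells/well, attached for 10-12 hours, then exposed to compounds for 30-36 hours at 37C before ONE-Glo luminescence.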
FLuc modulator: inhibits or activates purified firefly luciferase, miR-21 counter-screen; purified FLuc, Km substrates, luminescence inhibition; Potency, µM (titrated, usually from 57.5 µM), most hits filed as inhibitors; 6.9% of 360,000 active; AID 588342; also: nearly all actives have a fitted effect of over 55% in size
Target sequence (P08659 whole entry, looked up): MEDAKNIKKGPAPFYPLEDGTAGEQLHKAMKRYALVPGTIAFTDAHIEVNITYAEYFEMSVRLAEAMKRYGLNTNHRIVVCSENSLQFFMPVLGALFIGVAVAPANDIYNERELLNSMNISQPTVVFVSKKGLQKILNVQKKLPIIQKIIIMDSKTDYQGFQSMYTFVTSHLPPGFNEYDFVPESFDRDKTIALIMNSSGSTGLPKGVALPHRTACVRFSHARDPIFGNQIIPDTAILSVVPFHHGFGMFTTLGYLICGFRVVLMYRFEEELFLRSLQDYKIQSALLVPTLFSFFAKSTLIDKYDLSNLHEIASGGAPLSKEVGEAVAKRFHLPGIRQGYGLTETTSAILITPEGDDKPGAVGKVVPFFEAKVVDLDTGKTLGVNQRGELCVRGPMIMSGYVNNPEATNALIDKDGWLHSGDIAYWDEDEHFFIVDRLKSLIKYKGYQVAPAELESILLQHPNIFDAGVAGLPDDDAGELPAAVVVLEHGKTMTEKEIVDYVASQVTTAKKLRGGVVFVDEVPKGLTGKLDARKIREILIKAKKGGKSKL
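Biochemical qHTS of compounds, final roughly 60 µM downward over six points, against 10 nM purified firefly luciferase using Km concentrations of substrates (10 uM D-luciferin, 10 uM ATP) in Tris acetate pH 7.5 buffer; luminescence output.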
Rab9 promoter act: activates the Rab9 promoter; 2.8% of 320,000 active; AID 485297; Huh7 Rab9 promoter-luciferase reporter, luminescence, 24 h; Potency, µM (top dose mostly 9.22 µM), most hits filed as activators; also: nearly all actives have a fitted effect of over 60% in size
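Promoter activation is measured as luciferase luminescence in Huh7 cells stably transfected with a Rab9 promoter–luciferase construct, following 24 h compound exposure at 37 °C and 10 min reagent incubation at ambient temperature.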
ELG1 genotox: inducers of genotoxicity in HEK293T ELG1-luciferase cells; Potency, µM (titrated, usually from 46 µM), actives largely listed as activators; 1.3% of 330,000 active; HEK293T ELG1-luciferase reporter, luminescence, 16 h; also: nearly all actives have a fitted effect of over 60% in size
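Screening used a luciferase reporter fused to human ELG1 in HEK293T cells. Luminescence was read on a CCD plate imager after 16 hr exposure and 30 min ONE-Glo incubation.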
Numbers stand for hits; i = inactive; ? = inconclusive; nt = no result shown; [ ] = remark or other dose. Calls follow the shape of the dose curve; as a rule, active = well fitted curve in the direction sought with a large enough effect; inconclusive = small, poorly fitted or top-dose-only effect, or another doubt; inactive = no such curve, though single readings can be large; an effect the other way counts as inactive or inconclusive.

SMILES	NPC1 promoter act	ELG1 DNA repair	SMN2 splice up	FLuc modulator	Rab9 promoter act	ELG1 genotox
CCOC(=O)c1cc(-c2ccc(OC)cc2F)nc2c1c(C)nn2CCC#N	i	12µM	i	i	i	i
Cc1cn2c(=O)cc(COC(=O)c3cccc(NC(=O)c4ccc(C(C)(C)C)cc4)c3)nc2s1	nt	nt	nt	0.757µM	nt	nt
CC(C)(C)OC(=O)C[C@H]1C/C=C\C[C@@H](CC(=O)N[C@H](CO)Cc2ccccc2)C(=O)NCCOC1=O	nt	i	nt	nt	nt	i
Cc1ccc(NS(=O)(=O)c2ccc(C(=O)N3CCN(c4ncccn4)CC3)cc2)cc1	i	5.8µM	i	i	i	i
O=[N+]([O-])c1ccccc1S(=O)(=O)Nc1ccc(-c2ccc(N3CCCC3)nn2)cc1	i	?	nt	i	i	i
O=C(NCCCCNC(=O)c1cccnc1)c1cccnc1	i	i	i	i	i	i
CC1(C)CC(=O)C2=C(C1)Oc1ncn(CCCO)c(=N)c1C2c1ccccc1 (stereo not given)	i	i	i	i	i	i
CN(C(=O)c1ccco1)c1nc(-c2ccc(Cl)cc2)cs1	?	i	nt	6.01µM	3.16µM	i
O=C(Nc1ccccc1Cl)NC1CCCCCCC1	?	?	nt	13µM	?	?
COc1ccccc1CNCc1cc(=O)oc2c(C)c(C)ccc12	i	?	nt	i	i	i
Cc1nc(N2CCc3ccccc3C2)[nH]c(=O)c1CCC(C)C	i	i	i	i	?	i
Cc1c(NC(=O)/C(C#N)=C/c2ccc(-c3cccc(Cl)c3)o2)c(=O)n(-c2ccccc2)n1C	i	?	i	i	i	i
Cc1ccc(S(=O)(=O)N2CCN(c3ccc4nnc(-c5ccccc5)n4n3)CC2)cc1	i	i	i	i	i	i
Cc1cc(-c2ccc(C)c(S(=O)(=O)Nc3ccccn3)c2)on1	nt	nt	nt	i	nt	nt
COc1ccc2occ(C(C)=O)c2c1	i	i	i	i	i[1.84 µM]	i
CCCCCN(C(=O)CCC(=O)OCCOc1cccc(Cl)c1)c1c(N)n(CCCC)c(=O)[nH]c1=O	i	i	nt	i	i	i
COc1ccccc1C(=O)OCC(=O)NC(=O)NC1CCCC1	i	i	nt	i	i	i
O=C(NCc1ccccn1)c1cn(-c2ccccc2)nc1-c1ccc(Cl)cc1	i	i	i	19µM	i	i
Cc1nc(N)nc(Nc2ccc(Cl)cc2)c1Br	i	?	i	?	i	i
O=S(=O)(Nc1ccncc1)c1ccc(Cl)c(Cl)c1	i	i	nt	i	i	i
Cc1ccc(SCCN2CCC(C(C)(C)C)CCC2=O)cc1 (stereo not given)	i	?	nt	?	i	i
CCc1cc(=O)oc2cc(OCC(=O)NCCN3CCOCC3)c(Cl)cc12	i	i	nt	i	i	i
Cc1ccc(OCC(=O)N2CCN(C(=O)c3ccc([N+](=O)[O-])cc3)CC2)cc1	i	?	nt	i	i	i
COc1cccc(C(=O)OCC(=O)N2CCc3ccccc32)c1OC	i	?	nt	11µM	i	?
CCOC(=O)Cc1cc(=O)n2[nH]c(-c3ccc(C)cc3)cc2n1	i	?	i	19µM	i	?
SMILES	NPC1 promoter act	ELG1 DNA repair	SMN2 splice up	FLuc modulator	Rab9 promoter act	ELG1 genotox
COc1cc(Cl)cc(/C=C/c2ccc3cccc(O)c3n2)c1OC	?	i	nt	?	?	i
O=C(/C=C(\O)c1ccccc1)C(=O)NNC(=O)c1ccccc1[N+](=O)[O-]	i	i	nt	i	i	i
COc1ccc(OC)c(NC(=O)C(=O)c2cn(CC(=O)N3CCCC3)c3ccccc23)c1	i	11.6µM	nt	i	i	i
CCN(CC)c1ccc(/C=N/OC(C)C(=O)Nc2ccc(C)cc2)cc1 (stereo not given)	i	i	i	?	i	i
COc1ccc(/C=C/C(=O)Nc2cccc(F)c2)cc1	nt	nt	4µM	0.85µM	nt	nt
Cc1nc(NC(=O)c2ccccc2)nc2cc3c(cc12)OCO3	?	?	?	17µM	?	?
CN(C)CCCNc1oc(/C=C/c2cccs2)nc1S(=O)(=O)c1ccccc1	i	i	nt	i	i	i
Cc1ccc(-c2nc3ncccn3c2Nc2ccc3c(c2)OCCO3)cc1	i	?	i	?	i	i
CC(=O)c1ccc(NC(=O)c2noc3c2CCC3)cc1	0.79µM	?	?	12µM	?	i
Cc1cc(Cl)ccc1NC(=S)Nc1ccccn1	?	?	?	i	?	i
O=C(NCc1ccccn1)Nc1ccc2c(c1)OCO2	i	?	i	?	i	?
CC(=O)NC(=S)Nc1ccc(-c2nc3ccc(C)cc3s2)cc1	0.45µM	?	13µM	2.1µM	0.45µM	?
COc1ccccc1C(=O)CC(=O)c1ccccc1	?	?	nt	13.5µM	i	?
COc1cc(/C=N/N2C(=O)CSC2=S)cc(Br)c1O	i	i	i	?	i	i
Cc1cc(Br)cc2c(C(=O)NCC3CCCO3)cc(-c3ccccc3)nc12 (stereo not given)	i	?	nt	1.3µM	i	?
O=C(NN=C1CCCC1)c1ccccc1O	i	i	nt	?	i	i
O=C(Cc1cccs1)N/N=C/c1ccccn1	i	?	nt	i	i	i
Cc1nc2ccccn2c(=O)c1NC(=O)c1cccc2ccccc12	i	?	nt	i	i	i
CCc1ccc2[nH]c(C(=O)Nc3ccc4c(c3)OCO4)cc2c1	?	i	nt	2.7µM	i	i
CCOc1ccc(/C=C/C2=NNC(=O)CC2)cc1	?	?	11µM	15µM	?	18µM
Cc1cccc(N2CC(C(=O)Nc3ccc(S(=O)(=O)NCC4CCCO4)cc3)CC2=O)c1C (stereo not given)	i	i	nt	i	?	i
Cc1cc(=O)n2[nH]c(-c3ccccc3)cc2n1	nt	nt	i	?	nt	nt
Cc1cc(C(=O)NCc2cccnc2)n(-c2ccccc2)n1	i	i	i	i	i	i
COc1ccc(NC(=O)Cn2c(SCc3ccc(C)cc3)nc3cccnc32)cc1OC	nt	nt	nt	0.6µM	nt	nt
COc1cccc(/C=C2\SC(=S)N(CCCC(=O)N3CCCC3)C2=O)c1	i	i	nt	17µM	i	i
SMILES	NPC1 promoter act	ELG1 DNA repair	SMN2 splice up	FLuc modulator	Rab9 promoter act	ELG1 genotox
O=C(N/N=C/c1ccc(Br)s1)c1ccncc1	i	?	i	i	i	i
Cc1ccc(NC(=O)c2oc3c(c2C)C(=O)CC(C)(C)C3)cc1	i	i	nt	i	i	i
Cc1ccccc1OCc1nc(-c2ccc(NC(=O)c3ccco3)cc2)no1	?	?	7.1µM	11µM	?	?
C/C(=N\NC(=O)c1ccccc1O)c1c(O)cc(C)oc1=O	i	?	?	15µM	?	i
CCOC(=O)N/N=C/c1ccc(Oc2ccccc2)cc1	?	?	?	19µM	?	i
Cc1ccc2onc(CC(=O)N(C)c3ccccc3)c2c1	nt	nt	nt	4.8µM	nt	nt
N/C(=N\OC(=O)c1cc(Cl)ccc1Cl)c1cccnc1	i	?	?	9.5µM	?	21µM
Cc1cc(C)n(-c2cc(N3CCOCC3)nc(-c3ccccc3)n2)n1	i	?	i	i	i	i
